Bioassay records (PubChem BioAssay)
Hits are enriched below; roughly 2% of the tested compounds scored in any of these assays.
NadD block – inhibitors of Staphylococcus aureus NadD. 360,000 compounds, 0.78% hits. purified NadD enzyme, colorimetric absorbance read-out. AID 602399. inhibition, % at 20 µM; in the data active means inhibition above about 26%
ARNT TACC3 PPI – disrupts binding between human ARNT and TACC3. AlphaScreen His-ARNT PAS-B/GST-TACC3 binding, luminescence; TACC3 fragment carries E629A point mutation. inhibition, % at 9.99 µM. 390,000 compounds, 0.66% hits. Q9Y6A5;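 active means mean inhibition of replicates at least 50% and at least half of replicates each reaching 50%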
Neddylation inh – blocks human cullin neddylation; P61081+Q13564; TR-FRET cullin neddylation, biochemical; inhibition, % at 25 µM; 360,000 compounds, 0.58% hits; AID 651699; in the data active means inhibition above about 36%
Target sequence (P61081 whole entry, looked up): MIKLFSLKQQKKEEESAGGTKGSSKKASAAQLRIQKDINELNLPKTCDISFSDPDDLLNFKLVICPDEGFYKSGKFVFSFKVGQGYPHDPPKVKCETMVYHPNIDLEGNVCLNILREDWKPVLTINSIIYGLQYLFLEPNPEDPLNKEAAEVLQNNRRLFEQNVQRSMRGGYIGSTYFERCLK
Target sequence (Q13564 whole entry, looked up): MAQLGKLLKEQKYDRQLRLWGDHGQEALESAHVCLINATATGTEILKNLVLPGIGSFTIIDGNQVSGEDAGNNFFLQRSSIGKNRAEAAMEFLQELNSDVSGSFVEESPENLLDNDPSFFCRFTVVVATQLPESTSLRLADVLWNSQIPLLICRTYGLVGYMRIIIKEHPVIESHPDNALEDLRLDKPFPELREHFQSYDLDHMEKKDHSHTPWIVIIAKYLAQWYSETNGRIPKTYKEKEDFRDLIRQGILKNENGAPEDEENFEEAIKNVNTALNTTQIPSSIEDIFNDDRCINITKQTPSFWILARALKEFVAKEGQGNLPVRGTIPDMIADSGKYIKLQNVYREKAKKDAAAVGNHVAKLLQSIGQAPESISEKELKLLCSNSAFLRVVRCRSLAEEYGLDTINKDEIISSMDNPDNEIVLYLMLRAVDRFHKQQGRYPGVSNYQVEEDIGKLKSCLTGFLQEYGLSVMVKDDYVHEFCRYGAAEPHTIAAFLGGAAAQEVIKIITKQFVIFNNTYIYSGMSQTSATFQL
sPLA2-III inh – Blocks human group III sPLA2 activity | Q9NZ20 | QFRET BODIPY PC-A2 liposome hydrolysis, fluorescence | inhibition, % at 12.2 µM | 370,000 compounds, 0.56% hits | AID 743126;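 active means inhibition above mean plus 3 SD of compounds lying within the high and low control bounds, cut at about 19% in these data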
DAGLB inhibitor – blocks human DAGLB lipase activity; HEK293T DAGLB membrane lysate, EnzChek fluorogenic substrate; 340,000 compounds, 0.059% hits; inhibition, % at 5.17 µM; in the data active means inhibition above about 34%
Each line names hits and unclear results; the compound was inactive in the other large screens.

O=C(O)c1ccc(N/N=C/c2cc3c(cc2[N+](=O)[O-])OCO3)cc1	none
Nc1c(N2CCCC2)cc(Cl)c2nonc12	ARNT TACC3 PPI 37.3 (no result: sPLA2-III inh)
COc1ccccc1OCC(=O)NCc1cccs1	ARNT TACC3 PPI 45
Fc1ccc(NC(=S)Nc2ccc3nccnc3c2)cc1	ARNT TACC3 PPI 63.8
O=C(CCN1CCCCC1)N[C@H]1CC[C@@H](CCn2cc(-c3ccccc3)nn2)O[C@H]1CO	none (no result: NadD block, Neddylation inh, sPLA2-III inh, DAGLB inhibitor)
O=C(NCc1nc2ccccc2[nH]1)C1=C[C@@H](c2ccc(Br)cc2)C[C@@H](OCc2ccc(CO)cc2)O1	none
CC(C)NC(=O)NCC[C@H]1CC[C@@H](NC(=O)CCN2CCCCC2)[C@H](CO)O1	none (no result: NadD block, Neddylation inh, sPLA2-III inh, DAGLB inhibitor)
COc1ccc(S(=O)(=O)c2c(N)n(Cc3ccco3)c3nc4ccccc4nc23)cc1	NadD block 34 (not shown: Neddylation inh)
O=c1[nH]cnc2nc(-c3ccccc3)c(-c3ccccc3)nc12	Neddylation inh 63
CN(C)C1=C(Cl)C(=O)N(c2ccc(Cl)c(Cl)c2)C1=O	none
CCN1CCN(c2cc(N3CCN(C(=O)c4ccco4)CC3)c3c4c(onc24)-c2ccccc2C3=O)CC1	NadD block 45 (no result: sPLA2-III inh)
Cc1ccc([N+](=O)[O-])cc1-c1[nH]c(-c2ccc(O)c(O)c2)nc1-c1ccccc1	NadD block 30.5
CCCNC(=O)C[C@@H]1CC[C@H]2[C@H](COc3ccc(NC(=O)C4CCCC4)cc3C(=O)N2C)O1	none (no result: NadD block, Neddylation inh, sPLA2-III inh, DAGLB inhibitor)
Nc1c(S(=O)(=O)c2cccs2)c2nc3ccccc3nc2n1/N=C/c1cccc(O)c1	NadD block 45 (not shown: Neddylation inh)
Cc1[nH]n(-c2ccccc2)c(=O)c1/C=N/NC(=O)C(C)C	ARNT TACC3 PPI 70.0
CO[C@@H]1CN(C)C(=O)c2cc(NC(=O)c3cc(C)on3)ccc2OC[C@@H](C)N(S(=O)(=O)c2cccc(F)c2)C[C@H]1C	none (no result: NadD block, Neddylation inh, sPLA2-III inh, DAGLB inhibitor)
CNC[C@@H]1Oc2ccc(NC(=O)Nc3ccccc3)cc2CC(=O)N([C@H](C)CO)C[C@H]1C	none (no result: NadD block, Neddylation inh, sPLA2-III inh, DAGLB inhibitor)
CCOC(=O)Nc1ccc2c(CN3CCN(S(=O)(=O)c4ccccc4F)CC3)cc(=O)oc2c1	none
COc1ccc(/C=C/c2ccc(=O)n(Cc3ccccc3)n2)cc1	Neddylation inh 49
O=c1[nH]nc(N=Nc2c(O)[nH]c3ccc(F)cc23)c(=O)[nH]1	ARNT TACC3 PPI 63.5
O=C1c2ccccc2NC(c2ccccn2)N1c1ccc(Cl)cc1 (configuration not stated)	Neddylation inh 42 (not shown: ARNT TACC3 PPI)
O=C(CCN1CCCCC1)N[C@@H]1CC[C@@H](CCNC(=O)c2cc(Cl)cc(Cl)c2)O[C@@H]1CO	ARNT TACC3 PPI 46.6 (no result: NadD block, Neddylation inh, sPLA2-III inh, DAGLB inhibitor)
CO[C@H](CN(C)C(=O)c1ccccc1F)[C@H](C)CN([C@H](C)CO)S(=O)(=O)c1ccccc1	none (no result: NadD block, Neddylation inh, sPLA2-III inh, DAGLB inhibitor)
Cc1c(/C=N\NC(=O)C2COc3ccccc3O2)c2ccccc2n1C (configuration not stated)	none
C/C(=N\OCC(=O)N/N=C/c1ccc(C)cc1O)c1cccs1	Neddylation inh 40
CN(C)S(=O)(=O)c1cccc(NC(=S)N/N=C/c2ccc(O)c(O)c2O)c1	ARNT TACC3 PPI 68.7
C=CC[C@@]1(C(=O)NCC(O)CO)N=C(c2ccc(OCCCO)cc2)O[C@@H]1c1ccccc1 (some centres not stated)	none (no result: NadD block, Neddylation inh, sPLA2-III inh, DAGLB inhibitor)
Cc1ccc(/C=C/c2ccc(=O)n(Cc3ccc(F)cc3)n2)cc1	none (not shown: Neddylation inh)
CCOc1cc(S(=O)(=O)NCc2ccco2)c(OCC)cc1-n1cnnn1	Neddylation inh 43
CO[C@@H]1CN(C)C(=O)c2cc(NS(=O)(=O)CC(F)(F)F)ccc2OC[C@H](C)N(C(=O)NC(C)C)C[C@@H]1C	none (no result: NadD block, Neddylation inh, sPLA2-III inh, DAGLB inhibitor)
COc1cc(OC)c2c(-c3ccccc3)cc(=O)oc2c1C(CCN1CCCC(C)C1)c1ccc(N(C)C)cc1 (configuration not stated)	ARNT TACC3 PPI 45
Fc1ccc(-[n+]2nc(Nc3ccccc3)sc2-c2c3ccccc3cc3ccccc23)cc1	none
CCN(CC)S(=O)(=O)c1cc(OC)ccc1N=Nc1ccc(O)c2ncccc12	ARNT TACC3 PPI 47.8
O=C(COc1cccc(Cl)c1)N/N=C\c1cc2ccccc2nc1Cl	none
Cc1ccccc1-c1cnc2c(c1)C(=O)N([C@H](C)CO)C[C@@H](C)[C@H](CN(C)Cc1ccncc1)O2	none (no result: NadD block, Neddylation inh, sPLA2-III inh, DAGLB inhibitor)
Cc1ccc(S(=O)(=O)c2c(N)n(/N=C/c3ccco3)c3nc4ccccc4nc23)cc1C	NadD block 54 (not shown: Neddylation inh)
COc1cccc(-c2cnc3c(c2)C(=O)N([C@H](C)CO)C[C@@H](C)[C@H](CN(C)Cc2ccncc2)O3)c1	none (no result: NadD block, Neddylation inh, sPLA2-III inh, DAGLB inhibitor)
CN(C)C(=O)C[C@H]1C=C[C@H](NC(=O)C2CCC2)[C@@H](CO)O1	none (no result: NadD block, Neddylation inh, sPLA2-III inh, DAGLB inhibitor)
N#Cc1c(N2CCCC(O)C2)nc(N)c2c(N)nc3c(c12)CC(=O)N3C12CC3CC(CC(C3)C1)C2 (configuration not stated)	NadD block 57
CC(=NNC(=S)N1CC2CCC(CC2)C1)c1ccncn1	ARNT TACC3 PPI 58.4
O=C(Nc1ccc(C(F)(F)F)cc1)N[C@H]1CC[C@H](CCn2cc(C3(O)CCCC3)nn2)O[C@H]1CO	none (no result: NadD block, Neddylation inh, sPLA2-III inh, DAGLB inhibitor)
COC(=O)c1ccc2c(=O)n(CCCCCC(=O)O)c(=O)[nH]c2c1	Neddylation inh 48
N#CC1=C(N)N(c2ccccc2)C(c2ccco2)C1(C#N)C#N (configuration not stated)	Neddylation inh 39
CCNC(=O)C[C@@H]1CC[C@H]2[C@H](COc3ccc(NC(=O)c4ccccc4Cl)cc3C(=O)N2C)O1	none (no result: NadD block, Neddylation inh, sPLA2-III inh, DAGLB inhibitor)
O=C(C[C@@H]1CC[C@@H]2[C@H](COC[C@@H](O)CN2Cc2ccc(F)cc2)O1)N1CCc2ccccc2C1	none (no result: NadD block, Neddylation inh, sPLA2-III inh, DAGLB inhibitor)
Cc1ccc(N=Cc2cc(Cc3ccccc3Cl)cc([N+](=O)[O-])c2O)c(O)c1	NadD block 42.3 (no result: sPLA2-III inh)
Cc1cc(N2CCN(C(=O)c3ccco3)CC2)c2ccccc2n1	none
Cc1c(NC(=S)N/N=C/c2ccc([N+](=O)[O-])cc2O)c(=O)n(-c2ccccc2)n1C	ARNT TACC3 PPI 61
CCn1c2ccccc2c2nc3ccccc3nc21	Neddylation inh 49.2 (no result: sPLA2-III inh)
O=C(O)c1ccc(/C=C/c2nc3sc4c(c3c(=O)[nH]2)CCC4)cc1	none (not shown: Neddylation inh)
Cc1cc(NC(=O)CSc2ncnc3sccc23)no1	none
NS(=O)(=O)c1ccc(N=Nc2ccc(O)c3ncccc23)cc1	sPLA2-III inh 46.2 (no result: ARNT TACC3 PPI)
COCCOC(=O)c1c(C)oc2ccc(NS(=O)(=O)c3cccs3)cc12	none
O=C(C[C@H]1C[C@@H]2c3cc(NC(=O)c4cccnc4)ccc3O[C@@H]2[C@@H](CO)O1)NCC(F)(F)F	none (no result: NadD block, Neddylation inh, sPLA2-III inh, DAGLB inhibitor)
Fc1cccc(/C=N/Nc2ccc3ccccc3n2)c1	sPLA2-III inh 20
O=C(NN1C(=O)c2ccccc2NC1c1ccccn1)c1ccccc1 (configuration not stated)	Neddylation inh 39 (not shown: ARNT TACC3 PPI)
O=C(C[C@H]1C[C@@H]2c3cc(NC(=O)c4cccnc4)ccc3O[C@@H]2[C@@H](CO)O1)NCCc1ccccc1	none (no result: NadD block, Neddylation inh, sPLA2-III inh, DAGLB inhibitor)
COC(=O)C[C@H]1C[C@@H]2c3cc(NC(=O)CC4CC4)ccc3O[C@@H]2[C@@H](CO)O1	none (no result: NadD block, Neddylation inh, sPLA2-III inh, DAGLB inhibitor)
COc1ccc(-c2cn(CC[C@H]3CC[C@H](NC(=O)CCN4CCCCC4)[C@H](CO)O3)nn2)cc1	none (no result: NadD block, Neddylation inh, sPLA2-III inh, DAGLB inhibitor)
CN(C)C(=O)C[C@@H]1CC[C@@H]2[C@H](COC[C@H](O)CN2S(=O)(=O)c2ccccc2)O1	none (no result: NadD block, Neddylation inh, sPLA2-III inh, DAGLB inhibitor)
COc1ccc(C(C[N+](=O)[O-])c2c(C)[nH]n(-c3ccccc3)c2=O)cc1 (configuration not stated)	ARNT TACC3 PPI 71.7
